Screening results deposited in PubChem BioAssay by The Scripps Research Institute Molecular Screening Center.
Rows were chosen to be rich in hits. Some 2.3% of all compounds tested hit in one or more screens of this group.
M1 antag: blocks human M1 muscarinic receptor. P11229. CHO-K1 hM1, Fluo-8 calcium fluorescence, ACh EC80 antagonist. inhibition, % at 3 µM. 1.3% of 360,000 active. AID 588852;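 active means percent inhibition above its own plate's cutoff, namely the mean of that plate's compound wells plus 3 SD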;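 further: peak over basal fluorescence ratio during 140 s after agonist addition; 0% = ACh EC80 plus DMSO and 100% = DMSO alone without agonist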
Target sequence (P11229 whole entry, looked up): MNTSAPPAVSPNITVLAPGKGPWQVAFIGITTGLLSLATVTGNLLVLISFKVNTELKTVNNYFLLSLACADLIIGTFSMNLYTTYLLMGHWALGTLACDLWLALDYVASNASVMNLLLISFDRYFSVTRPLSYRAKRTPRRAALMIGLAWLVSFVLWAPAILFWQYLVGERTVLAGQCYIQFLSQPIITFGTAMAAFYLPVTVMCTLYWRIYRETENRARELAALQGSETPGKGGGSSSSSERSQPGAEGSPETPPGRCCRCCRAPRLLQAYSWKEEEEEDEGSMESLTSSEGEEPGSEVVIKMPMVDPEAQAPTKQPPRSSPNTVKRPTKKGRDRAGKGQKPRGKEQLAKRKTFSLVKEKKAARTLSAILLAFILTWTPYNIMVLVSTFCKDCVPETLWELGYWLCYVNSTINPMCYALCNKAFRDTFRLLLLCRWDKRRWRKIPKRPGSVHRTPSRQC
CHO-K1 Ca antag: M1 antagonist counterscreen hit in parental CHO-K1 cells. inhibition, % at 3 µM. 0.6% of 360,000 active. AID 602250. ATP-induced calcium, Fluo-8 fluorescence;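 active means inhibition above a per-plate cutoff, the plate's mean sample inhibition plus 3 SD, cut at about 24% in these data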;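 further: 0% = DMSO plus EC80 ATP and 100% = DMSO alone without ATP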
CHO-K1 Ca PAM: counter-screen for M1 PAMs: effect in parental CHO-K1 cells | ATP EC20, Fluo-8 calcium fluorescence; 0% at ATP EC20, 100% at ATP max | activation, % at 3 µM | 0.02% of 360,000 active;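 active means activation above the run cutoff, the mean activation of all test compounds plus 3 SD, cut at about 40% in these data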;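 further: peak over basal fluorescence ratio in a 140 s read after ATP addition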
CHO-K1 Ca ag: nonselective activator or artifact in parental CHO-K1 cells; Fluo-8 calcium fluorescence; scaled to maximal ATP response, vehicle zero; activation, % at 3 µM; 0.48% of 360,000 active; AID 602248; in the data active means activation above about 15%;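 further: untransfected CHO-K1 host cells lacking M1 receptor as counterscreen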
CHRM1 PAM: potentiates human M1 receptor response to acetylcholine; P11229; CHO-K1 hM1, Fluo-8 calcium fluorescence, ACh EC20; 0% = ACh EC20, 100% = maximal ACh; activation, % at 3 µM; 0.088% of 360,000 active; AID 588819; in the data active means activation above about 19%, passing the limit was not always enough
M1 ag: human M1 muscarinic receptor agonism | P11229 | CHO-K1 hM1, Fluo-8 calcium fluorescence, agonist mode; 0% DMSO, 100% acetylcholine EC100 | activation, % at 3 µM | 0.33% of 360,000 active | AID 588814;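 active means activation above the run's mean compound activation plus 3 SD, cut at about 16% in these data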;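 further: peak over basal fluorescence ratio within a 140 s kinetic read after compound addition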
* marks the source's active call; other numbers are inactive results.

SMILES | M1 antag | CHO-K1 Ca antag | CHO-K1 Ca PAM | CHO-K1 Ca ag | CHRM1 PAM | M1 ag
COc1ccc2oc(C(=O)OCC(=O)/C(C#N)=C(\C)N)c(C)c2c1 | -13.2 | -4.0 | 5.3 | -0.1 | 14.1 | -0.3
C=CCn1c(SCC(=O)Nc2nc(C)cs2)nnc1C(C)NC(=O)c1ccccc1Cl (stereo not drawn) | 47.0* | -3.8 | 18.5 | 1.0 | -8.6 | -3.2
Cc1ccsc1C1C(C#N)=C(N)N(N(C)C)C2=C1C(=O)CCC2 (stereo not drawn) | 39.1* | -9.0 | 9.1 | 0.6 | -0.7 | -5.4
Cc1ccc(-c2c(C(=O)N/N=C/c3ccc(C)o3)nnn2-c2nonc2N)cc1 | -1.2 | -0.9 | 16.5 | 0.4 | 0.5 | -3.3
C[C@H]1CN([C@@H](C)CO)C(=O)CCCn2nncc2CO[C@@H]1CN(C)Cc1cccc(C(=O)O)c1 | 19.1 | 17.6 | 0.8 | 2.4 | -7.2 | -5.0
COc1cccc(Cl)c1NC(=O)N1CCN(c2ccnc3cc(Cl)ccc23)CC1 | 34.3* | -0.7 | 12.0 | 7.3 | -17.3 | -2.2
Cc1ccc(S(=O)(=O)N2CCOCC2)cc1C(=O)NCc1cccs1 | 1.1 | 25.3* | -18.6 | 1.8 | -2.4 | -7.0
O=C(NCC(=O)N1CCN(C/C=C/c2ccccc2)CC1)c1ccc(Br)cc1 | 33.0* | -19.8 | 7.4 | 2.1 | -14.6 | 18.1*
NC(=O)CSc1cn(Cc2ccccc2)c2ccccc12 | -12.2 | -20.8 | 12.6 | 1.2 | 10.4 | 0.5
CC(=O)Nc1ccc(NC(=O)COC(=O)c2c3c(nc4ccccc24)CCN(Cc2ccccc2)C3)cc1 | 45.1* | 4.6 | -9.1 | 5.6 | -22.5 | 3.2
c1ccc2c(c1)CSc1ccccc1N2 | -14.8 | 0.1 | 4.2 | -0.4 | 2.2 | -7.6
CN(C)S(=O)(=O)c1ccc(NC(=O)CSc2nnc(-c3ccco3)o2)cc1 | -11.5 | -4.7 | -5.2 | 0.7 | 13.3 | 1.0
C[C@H](NC(=O)c1nc[nH]c1C(=O)NCC(=O)OCc1ccccc1)c1ccccc1 | 31.4* | -7.1 | 18.2 | 5.9 | -18.5 | -1.5
CCOC(=O)C(Cc1ccc(NC(=O)/C(=C/c2ccccc2)NC(=O)c2ccccc2)cc1)N1C(=O)c2ccccc2C1=O (stereo not drawn) | 14.9 | 9.1 | -13.1 | 2.8 | -2.8 | -0.6
CC1(C(=O)NCCC#N)CCN1C(=O)CC(c1ccccc1)c1ccccc1 (stereo not drawn) | -6.4 | -9.0 | 12.8 | 0.6 | -1.5 | -2.9
CCn1c(=O)c2ccccc2n(Cc2cccc(C)c2)c1=O | -2.0 | 26.6* | -25.0 | -0.5 | 11.7 | -1.4
CN1CCN(CC#CCn2c3ccccc3c3ccccc32)CC1 | 36.0* | -3.4 | 13.9 | 4.5 | -20.7 | -4.7
Fc1ccc(NC(=S)NC2CCN(Cc3ccccc3)CC2)cc1 | 7.3 | -6.3 | 2.9 | 5.0 | -9.3 | -7.4
OC(CCN1CCCCC1)(c1ccccc1)c1ccccc1 | 99.5* | 0.4 | -5.9 | 0.3 | -26.6 | -7.2
O=C1CCCN2N=C(SCC(=O)Nc3cccc(C(F)(F)F)c3)SC2=N1 | 26.6* | 26.0* | -11.1 | 15.0 | -11.9 | -3.0
Cc1ccc(O)c(NC(=O)c2onc(C)c2Cl)c1 | -18.6 | -8.0 | -4.8 | 0.4 | 10.7 | -4.2
Nc1c(S(=O)(=O)c2ccccc2)c2nc3ccccc3nc2n1/N=C/c1ccco1 | 15.7 | 26.4* | -5.8 | 0.4 | -8.9 | -2.0
COc1ccc(-c2cc(=O)c3ccc(O)cc3o2)cc1 | -22.9 | 1.0 | 10.4 | -0.3 | 24.1* | 0.7
O=C(NCCCN1CCCC1)c1ccc2c(c1)N(Cc1ccc(F)cc1)C(=O)c1ccccc1S2=O (stereo not drawn) | 25.8 | -15.0 | 12.8 | 0.4 | -15.1 | -5.2
COc1cc(/C=C2\SC(=S)N(NC(=O)c3cccnc3)C2=O)ccc1O | 26.9* | 19.6 | -6.2 | 4.0 | -6.6 | 1.5
SMILES | M1 antag | CHO-K1 Ca antag | CHO-K1 Ca PAM | CHO-K1 Ca ag | CHRM1 PAM | M1 ag
COC(=O)C1(C)NC(c2cccc(C)c2)C2C(=O)N(c3ccccc3)C(=O)C21 (stereo not drawn) | -8.7 | -12.8 | 18.4 | 0.6 | 2.4 | -1.9
COc1ccc(-c2cc(C(=O)Nc3cccnc3)no2)cc1OC | 2.5 | -11.4 | -2.6 | 1.1 | 11.9 | 9.5
CCOC(=O)c1cc(C#N)c(N2CCN(c3ccccn3)CC2)nc1-c1ccccc1 | -6.1 | 11.2 | -9.2 | -0.7 | 1.6 | -8.2
CN(C)C1=NC[C@H](Cc2ccccc2)N1CCCC1CCCCC1 | 30.9* | -5.6 | 16.4 | 10.6 | -21.9 | -1.9
COc1ccc(NC(=O)C2CCN(S(=O)(=O)c3ccc4c(c3)NC(=O)CO4)CC2)cc1 | 5.6 | -2.4 | -10.1 | 0.0 | 4.3 | -3.4
Cc1nc2c(nnn2Cc2ccccc2)c(=O)[nH]1 | 6.1 | 25.3* | -12.5 | -0.1 | -4.9 | -3.2
COc1ccc(NS(=O)(=O)c2ccc(N3CCOCC3)c(N)c2)cc1 | 30.9* | 13.2 | -7.1 | 13.0 | -14.4 | 5.9
O=C(CNC(=O)c1nc[nH]c1C(=O)NCc1ccccc1)OCc1ccccc1 | 37.7* | -5.4 | 11.8 | 6.9 | -19.2 | -3.0
O=C(CN1C(=O)S/C(=C/c2cccs2)C1=O)N1CCOCC1 | 37.8* | 17.7 | -6.0 | -0.5 | -10.6 | -3.2
O=C(c1cn(-c2ccccc2)nc1-c1ccc(F)cc1)N1CCOCC1 | -8.8 | 2.2 | -15.9 | 0.8 | 10.0 | -2.2
COc1cc(OC)c(OC)cc1CN1CCCC(C(=O)c2ccc3c(c2)OCO3)C1 (stereo not drawn) | 5.8 | 3.0 | -2.5 | -0.3 | -12.8 | -10.2
CCOc1ccc(-c2c(C(=O)N/N=C/c3ccc(C)cc3)nnn2-c2nonc2N)cc1 | -15.3 | -11.6 | 23.2 | 2.5 | 18.2 | 18.6*
COc1cc(/C=C2\SC(=S)N(NC(=O)c3ccc(O)cc3)C2=O)ccc1O | 35.2 | 13.3 | -20.8 | 23.5* | -13.4 | 37.2*
CCOC(=O)C1CCCN(C(=S)Nc2ccc(F)cc2)C1 (stereo not drawn) | 68.6* | -7.1 | 20.8 | 0.2 | -23.7 | 78.8*
N/C(=N/OC(=O)c1ccc(Cl)cc1)c1ncc([N+](=O)[O-])s1 | -27.2 | 29.2* | -24.9 | -0.3 | 20.2 | 1.6
COCc1ccc(C(=O)N(C)CC2CCCN(CCc3ccc(OC)cc3)C2)o1 (stereo not drawn) | 52.1* | -12.0 | -4.2 | 0.1 | -22.1 | -5.0
CN(C)c1ccc(CC(=O)N2CCCC(c3cc(C(=O)Nc4ccc(C(C)(C)C)cc4)no3)C2)cc1 (stereo not drawn) | 28.6* | 8.6 | 8.0 | 4.5 | -11.0 | 3.2
CC(=O)N1CCN(CC(=O)Nc2c(Cl)ccc(C)c2Cl)CC1 | 0.4 | -9.1 | 9.5 | 0.3 | 5.0 | -1.9
N=C(N)SCc1ccccn1 | -1.6 | -0.7 | 25.9 | 0.1 | -6.3 | 29.9*
Cc1c(NC(=S)NC(=O)c2ccc(Cl)cc2)c(=O)n(-c2ccccc2)n1C | 20.0 | -2.4 | 14.3 | 5.7 | -8.2 | -3.2
CC(=O)Nc1ccc(Br)c2ccccc12 | 1.9 | -1.5 | 9.8 | 0.1 | 1.6 | -4.0
N#Cc1ccc(-c2ccc(OCC(=O)Nc3cccnc3)cc2)cc1 | 18.4 | 11.6 | -19.7 | 17.7* | -11.8 | 3.1
OC(C#CCN1CCCCCC1)(c1ccccc1)c1cccnc1 (stereo not drawn) | 98.8* | -12.8 | 14.4 | 3.8 | -25.7 | -5.3
CCOC(=O)N1CCN(c2c(-c3ccc(C)cc3)c(=O)c2=O)CC1 | -24.4 | 13.7 | 3.8 | -0.3 | 13.2 | 1.3
